Active and inactive are the calls of the source. Unless noted, how the calls were made is not given here.

The source of these data is PubChem BioAssay.

A short description of assay [1]: anti-His antibody binders, primary screen, artefact control for SMM control protein annotation, biochemical, small-molecule microarray, 635 nm fluorescence (AID 1128).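 Further: score merges feature fluorescence with signal-to-noise for each printed compound spot.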 Particulars: anti-His Alexa647 antibody binding, higher = more signal.
In assay [2] the test system is Human papillomavirus type 1a E7 protein (residues 1-88). Description: HPV1a E7 small-molecule binders, primary screen, biochemical, small-molecule microarray, residues 1-88, 635 nm (AID 1129). Particulars: small-molecule microarray binding, fluorescence 635 nm; higher = more signal.
Assay [3] has as its target Focal adhesion kinase 1 (Homo sapiens) (UniProt Q05397). Description: small-molecule microarray binders of FAK, primary screen, biochemical, 635/667 nm fluorescence, BSA, DTT (AID 1130).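 Further: composite of spot emission at 667 nm and signal to noise over triplicate slides.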 Conditions: PTK2 binding, 635 nm fluorescence, higher = more signal.
In assay [4] the test system is Fibrinogen (Alexa647-labelled). Description: fibrinogen binders on compound microarrays, profiling panel, artefact control for SMM control-protein annotation, biochemical, small-molecule microarray, 635/667 nm fluorescence (AID 1131).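 Further: z-score merges 667 nm fluorescence with per-spot signal-to-noise over triplicate slides.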 Particulars: fibrinogen-A647 binding fluorescence, higher = more signal.
The target of assay [5] is Follistatin (Homo sapiens) (UniProt P19883). Description: follistatin binders on small-molecule microarrays, primary screen, biochemical, small-molecule microarray, 635/667 nm fluorescence (AID 1132). Particulars: FST binding, 635 nm fluorescence, higher = more signal.
Sequence of Follistatin (Homo sapiens) (P19883 whole entry, looked up): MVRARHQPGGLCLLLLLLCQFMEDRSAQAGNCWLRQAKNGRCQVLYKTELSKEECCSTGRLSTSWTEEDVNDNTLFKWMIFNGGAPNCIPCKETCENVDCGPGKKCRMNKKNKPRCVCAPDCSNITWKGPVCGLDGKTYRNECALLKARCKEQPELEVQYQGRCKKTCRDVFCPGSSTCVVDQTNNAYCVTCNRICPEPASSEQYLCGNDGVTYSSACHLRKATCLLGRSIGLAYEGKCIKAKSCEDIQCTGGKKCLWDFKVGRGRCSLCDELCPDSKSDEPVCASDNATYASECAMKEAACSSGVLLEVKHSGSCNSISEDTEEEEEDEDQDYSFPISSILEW
The target of assay [6] is Fibroblast growth factor 2 (Homo sapiens) (UniProt P09038). Description: FGF2 binders on small-molecule microarrays, primary screen, biochemical, small-molecule microarray, 635/667 nm fluorescence (AID 1133). Particulars: small-molecule microarray binding, FGF2, fluorescence 635/667; higher = more signal.
Sequence of Fibroblast growth factor 2 (Homo sapiens) (P09038 whole entry, looked up): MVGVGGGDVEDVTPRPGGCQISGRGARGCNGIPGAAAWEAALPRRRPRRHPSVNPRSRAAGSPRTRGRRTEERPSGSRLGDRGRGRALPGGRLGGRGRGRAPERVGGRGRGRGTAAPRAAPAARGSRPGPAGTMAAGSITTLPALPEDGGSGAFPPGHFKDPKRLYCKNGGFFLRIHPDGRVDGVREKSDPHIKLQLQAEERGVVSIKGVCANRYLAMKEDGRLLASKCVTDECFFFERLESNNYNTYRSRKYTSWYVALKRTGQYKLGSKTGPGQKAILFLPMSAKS
Assay [7] can be described thus: mitochondrial membrane potential change in A549 cells, profiling panel, cell-based, JC-1 fluorescence, basal, 24 h, 100 nL (AID 1138).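 Further: A549 lung adenocarcinoma cells under basal conditions with no added stimulus; test concentration not given here.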 Particulars: higher = more signal.
The test system of assay [8] is Lefty1. Description: Lefty1 binders on small-molecule microarrays, primary screen, biochemical, small-molecule microarray, 635/667 nm fluorescence (AID 1139). Particulars: small-molecule microarray binding, fluorescence 635/667; higher = more signal.
For assay [9], the system named is wheat germ agglutinin (Triticum aestivum), Alexa647-labelled. Description: wheat germ agglutinin binders on compound microarrays, profiling panel, artefact control for SMM control-protein annotation, biochemical, small-molecule microarray, 635/667 nm fluorescence (AID 1140).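 Further: score merges 667 nm feature emission with signal to noise over triplicate slides.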 Conditions: WGA-A647 binding, 635 nm fluorescence, higher = more signal.
The target in assay [10] is Luciferin 4-monooxygenase (Photinus pyralis) (UniProt P08659). Description: firefly luciferase enzyme inhibitors, primary screen, biochemical, luminescence, purified enzyme, 2006 set (AID 1141).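 Further: cell-free assay with purified firefly luciferase at 100 ng per well in PBS; test concentration not given here.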 Conditions: SteadyGlo luminescence, 30 min, higher = more signal, called active from +8 up or from −8 down.
Sequence of Luciferin 4-monooxygenase (Photinus pyralis) (P08659 whole entry, looked up): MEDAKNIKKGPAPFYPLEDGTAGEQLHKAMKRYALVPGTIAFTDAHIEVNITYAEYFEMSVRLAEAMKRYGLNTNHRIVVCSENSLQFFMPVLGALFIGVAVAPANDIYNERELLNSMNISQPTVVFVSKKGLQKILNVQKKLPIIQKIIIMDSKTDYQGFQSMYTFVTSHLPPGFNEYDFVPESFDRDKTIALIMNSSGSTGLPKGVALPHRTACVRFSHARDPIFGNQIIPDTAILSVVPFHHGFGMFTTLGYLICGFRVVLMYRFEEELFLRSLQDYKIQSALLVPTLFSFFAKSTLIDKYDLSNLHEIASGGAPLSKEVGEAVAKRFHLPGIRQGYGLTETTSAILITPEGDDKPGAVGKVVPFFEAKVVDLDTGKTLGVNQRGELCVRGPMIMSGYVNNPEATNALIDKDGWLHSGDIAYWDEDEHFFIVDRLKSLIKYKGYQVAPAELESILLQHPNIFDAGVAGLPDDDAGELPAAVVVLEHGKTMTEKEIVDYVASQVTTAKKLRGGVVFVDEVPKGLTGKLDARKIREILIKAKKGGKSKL
For assay [11], the system named is Wnt5a (protein binding on small-molecule microarray). Description: Wnt5a binders on small-molecule microarray, primary screen, biophysical, 635/667 nm fluorescence (AID 1142).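 Further: fluorescence read at 667 nm with signal to noise per printed feature.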 Conditions: 635 nm fluorescence, higher = more signal.
A short description of assay [12]: cell viability in Huh7 cells, primary screen, cytotoxicity control for HCV replication inhibitor project, CellTiter-Glo luminescence, basal, 48 h (AID 1143).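 Further: Huh7 hepatoma cells carrying a hepatitis C replication reporter with no stimulus; test concentration not given here.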 Particulars: Huh7 HCV replicon, higher = more signal, called active from +8 up or from −8 down.
Assay [13] is described as follows: P. aeruginosa biofilm formation inhibitors, primary screen, PAO1 strain, BacTiter-Glo luminescence, LB-PBS (AID 1144). Conditions: 12 h, higher = more signal.
Assay [14] in a line: CREB reporter modulators without forskolin, primary screen, cell-based, PC12, CRE-LacZ reporter, unstimulated (AID 1145). Particulars: no forskolin, luminescence, 4.5 h, higher = more signal, called active from +8 up or from −8 down.
Assay [15] in a line: CREB reporter modulators under forskolin, primary screen, cell-based, PC12, CRE-LacZ reporter, forskolin-stimulated (AID 1146).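 Further: PC12 cells with 6xCRE LacZ reporter stimulated by forskolin 10 µM; beta-galactosidase reporter signal reflecting CREB driven transcription.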 Particulars: luminescence, 4.5 h, higher = more signal, called active from +8 up or from −8 down.
The target of assay [16] is Streptavidin (Streptomyces avidinii) (UniProt P22629). Description: streptavidin binders on small-molecule microarray, primary screen, artefact control for SMM compound annotation, biophysical, 635/667 nm fluorescence (AID 1147).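 Further: signal reflects streptavidin binding to arrayed compounds as a control protein.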 Particulars: streptavidin binding, higher = more signal.
Sequence of Streptavidin (Streptomyces avidinii) (P22629 whole entry, looked up): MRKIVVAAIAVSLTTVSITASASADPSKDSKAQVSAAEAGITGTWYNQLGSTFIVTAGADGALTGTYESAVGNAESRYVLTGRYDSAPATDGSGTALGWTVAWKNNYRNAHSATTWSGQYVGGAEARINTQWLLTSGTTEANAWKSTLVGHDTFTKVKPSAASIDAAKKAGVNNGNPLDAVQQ
Assay [17] is described as follows: small-molecule binders of probe aInhba, primary screen, biochemical, small-molecule microarray, 635/667 nm fluorescence (AID 1148).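 Further: score merges 667nm spot fluorescence with signal-to-noise for antibody binding to printed compounds.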 Conditions: higher = more signal.
For assay [18], the target named is Torsin-1A (Homo sapiens) (UniProt O14656). Description: torsin A binders from cell lysate, primary screen, small-molecule microarray, wild-type, 635/667 nm (AID 1149). Conditions: COS7 hTOR1A-WT lysate, 635 nm fluorescence, higher = more signal.
Sequence of Torsin-1A (Homo sapiens) (O14656 whole entry, looked up): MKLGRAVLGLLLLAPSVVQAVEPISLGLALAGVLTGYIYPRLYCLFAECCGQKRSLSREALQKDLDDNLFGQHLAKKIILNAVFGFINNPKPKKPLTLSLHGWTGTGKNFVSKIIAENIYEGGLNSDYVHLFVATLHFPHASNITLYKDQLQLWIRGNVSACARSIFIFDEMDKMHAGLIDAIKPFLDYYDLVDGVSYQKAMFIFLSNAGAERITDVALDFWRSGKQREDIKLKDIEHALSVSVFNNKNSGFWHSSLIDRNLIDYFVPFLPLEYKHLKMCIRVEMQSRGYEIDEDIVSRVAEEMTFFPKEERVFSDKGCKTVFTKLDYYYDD
The target is the same in assay [19]. Description: small-molecule binders of mutant TOR1A in lysate, primary screen, cell lysate, small-molecule microarray, COS7 lysate, 635/667 nm fluorescence (AID 1150).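 Further: score pools 667 nm emission and signal to noise measuring lysate protein binding.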 Conditions: COS7 hTOR1A mutant lysate, 635 nm fluorescence, higher = more signal.
Assay [20] concerns Sonic hedgehog protein (Shh). Description: small-molecule binders of Shh protein, primary screen, biochemical, small-molecule microarray, 635/667 nm fluorescence (AID 1151).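 Further: Shh protein binding to compounds spotted on small-molecule microarray slides; score combines spot fluorescence intensity with signal-to-noise across triplicate slides.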 Conditions: small-molecule microarray binding, 635 nm fluorescence; higher = more signal.

Sequence of Focal adhesion kinase 1 (Homo sapiens) (Q05397 whole entry, looked up): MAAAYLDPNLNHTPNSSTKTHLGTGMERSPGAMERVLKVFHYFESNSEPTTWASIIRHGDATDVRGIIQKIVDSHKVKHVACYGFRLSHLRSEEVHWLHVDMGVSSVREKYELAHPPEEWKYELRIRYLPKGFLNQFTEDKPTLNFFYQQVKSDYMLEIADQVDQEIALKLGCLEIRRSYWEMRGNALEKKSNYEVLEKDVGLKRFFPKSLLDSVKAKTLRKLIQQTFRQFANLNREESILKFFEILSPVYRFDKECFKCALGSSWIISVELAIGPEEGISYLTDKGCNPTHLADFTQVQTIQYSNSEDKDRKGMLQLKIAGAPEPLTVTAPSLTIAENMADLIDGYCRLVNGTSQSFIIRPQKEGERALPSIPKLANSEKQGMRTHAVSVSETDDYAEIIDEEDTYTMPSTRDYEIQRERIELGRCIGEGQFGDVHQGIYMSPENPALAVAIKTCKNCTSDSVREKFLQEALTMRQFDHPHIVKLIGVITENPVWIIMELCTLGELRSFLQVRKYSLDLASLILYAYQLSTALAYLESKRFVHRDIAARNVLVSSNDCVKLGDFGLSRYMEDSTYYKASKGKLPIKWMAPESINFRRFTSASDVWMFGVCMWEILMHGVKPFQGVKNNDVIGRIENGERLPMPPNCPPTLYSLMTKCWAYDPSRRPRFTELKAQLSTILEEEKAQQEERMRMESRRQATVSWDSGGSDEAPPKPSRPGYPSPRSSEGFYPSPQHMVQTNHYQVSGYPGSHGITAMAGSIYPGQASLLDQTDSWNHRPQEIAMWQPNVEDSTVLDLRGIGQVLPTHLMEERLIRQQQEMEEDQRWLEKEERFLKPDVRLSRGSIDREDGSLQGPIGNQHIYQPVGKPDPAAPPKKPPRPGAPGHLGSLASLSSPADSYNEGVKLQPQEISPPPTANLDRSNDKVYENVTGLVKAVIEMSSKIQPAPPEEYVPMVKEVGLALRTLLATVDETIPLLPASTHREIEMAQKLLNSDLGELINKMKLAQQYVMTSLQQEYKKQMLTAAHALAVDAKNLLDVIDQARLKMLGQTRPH

For the compound `CCCCCCc1nc(-c2ccc(-c3ccc(Cl)c(Cl)c3)o2)cc2c1[Si](C(C)C)(C(C)C)O[C@H]2c1ccccc1`, the composite z-score was -0.403 in assay [1]; -0.73 in [2]; -0.132 in assay [3]; -1.34 in assay [4]; -0.348 in assay [5]; -0.434 in [6]. In addition, the composite z-score in [8] was 0.0259; in [9], 1.04; in assay [11] it was -0.355; in assay [16], -0.711; in [17], -0.0719; in [18], -0.512. For the same compound, the composite z-score in [19] was 0.978; in [20], -0.434. The z-score in assay [7] was -0.859; in [10], 0.712 (inactive); in assay [12], -0.731 (inactive); in assay [13], -0.206 (inactive); in assay [14], -0.113 (inactive); in [15], 0.497 (inactive).
On to `CN(C)CCCCNC(=O)[C@@H]1C[C@@H]2C(=O)N[C@@H](CCCCN)C(=O)N2[C@@H]1c1ccc(O)cc1`, for which the composite z-score in assay [1] was 0.253; in [2], -0.0102; in assay [3], -0.0748; in assay [4] it was 0.223; in assay [5] it was 1.34; in assay [6], 1.68. The composite z-score was 0.896 in assay [8]; 0.857 in assay [9]; 0.0291 in assay [11]; 0.98 in assay [16]; -0.0403 in [17]; 0.584 in assay [18]. For the same compound, the composite z-score in [19] is 0.435; in assay [20] it was 1.23. Besides, the z-score in [7] was -1.38; in [10], -0.0213 (inactive); in [12], -0.151 (inactive); in assay [13] it was -0.0779 (inactive); in assay [14], 0.281 (inactive); in [15], -0.773 (inactive).
In the case of `COc1ccc([Si](C)(C)[C@@H]2[C@@H](CC(=O)N3Cc4ccccc4C[C@H]3CO)O[C@]3(C(=O)N(Cc4cccc(N5CCC5=O)c4)c4ccccc43)[C@H]2C)cc1`, the composite z-score in assay [1] is 0.887; in assay [2], 1.12; in [3], 0.366; in assay [4] it was 0.357; in [5] it was 1.22; in assay [6], 1.01. Also, the composite z-score was 1.02 in assay [8]; 0.696 in [9]; 0.103 in [11]; 0.244 in assay [16]; -0.0463 in [17]; 0.589 in [18]. Also, the composite z-score was 0.61 in assay [19] and 1.45 in assay [20]. Further, the z-score in assay [7] is -0.256; in assay [10] it was -0.106 (inactive); in assay [12], -3.42 (inactive); in [13], -0.0211 (inactive); in assay [14], 2.03 (inactive); in [15], 1.34 (inactive).
Regarding `CC(C)(C)OC(=O)CC[C@]1(C(N)=O)N=C(c2ccc(OCCCO)cc2)O[C@H]1c1ccccc1`, the composite z-score came to 2.07 in assay [1]; 1.2 in [2]; 0.35 in assay [3]; 0.407 in assay [4]; 0.839 in assay [5]; 0.29 in [6]. Further, the composite z-score in [8] is -0.388; in assay [9] it was 1.48; in [11], 0.836; in [16], 0.679; in assay [17] it was 0.4; in [18], -0.037. Further, the composite z-score in [19] is 0.941; in [20], -0.332. Besides, the z-score is 1.04 in assay [7]; -0.47 (inactive) in assay [10]; -0.408 (inactive) in assay [12]; 0.304 (inactive) in assay [13]; -0.585 (inactive) in assay [14]; -0.121 (inactive) in assay [15].
For `CCCCC(=C=CC[C@H](O)c1cccc(OCCO)c1)C[C@H](O)c1ccccn1`, the composite z-score in [1] is 0.536; in assay [2], -0.0708; in [3] it was -0.0538; in assay [4], 0.538; in assay [5] it was 0.346; in assay [6], 0.257. For the same compound, the composite z-score was 0.38 in [8]; 0.0704 in assay [9]; 0.11 in assay [11]; 0.329 in [16]; -0.101 in [17]; 0.147 in assay [18]. Moreover, the composite z-score in assay [19] worked out at 0.704; in assay [20], 0.577. The z-score in assay [7] is 0.782; in assay [10], -0.167 (inactive); in [12] it was -2.42 (inactive); in [13], -0.478 (inactive); in assay [14], 0.685 (inactive); in assay [15] it was -0.738 (inactive).
